# Hit rate of the full screen: of about 48,000 compounds, about 13,000 (27%) showed an effect of 50% or more. The list shows a part of the results.
# System: Wolbachia pipientis
# Assay: Anti-Wolbachia Cell-Based Screen
# Format: functional
# Design: scale not given: in the data most compounds retested in dose-response had high values
# Details: 5 µM
row,SMILES,Percent Effect [%]
1,Cc1cc(OC(F)F)c(C(=O)NCC(O)c2cccc(F)c2)s1 (stereo not given),-16.7
2,CCn1ncc(-c2cc(C(F)F)n3nc(CCC(=O)O)nc3n2)c1C,94.49
3,Cl.OC1(Cn2ccc3ncccc32)CCN(Cc2ccccc2F)CC1,103.8
4,CCC(C)(C)NC(=O)c1ccc(NC(=O)NCc2cc(C)no2)cc1,-4.635
5,COc1ncc(C(=O)N2CCC3(CC2)C(=O)Nc2ccccc23)cn1,-4.36
6,Cc1[nH]ncc1CCCNC(=O)N1CCCC(c2nncn2C)C1 (stereo not given),131.8
7,CCCNC(=O)c1sc(Nc2ccc(Cl)cn2)nc1C,11.67
8,COC(CNC(=O)c1cn(C)nn1)c1ccccc1C (stereo not given),-14.48
9,CC(C)[C@@H]1CN(c2ccc(F)cn2)C[C@H]1NS(C)(=O)=O,-10.09
10,CC(C)Nc1ccc2nc(C3CCN(C(C)C)CC3)nn2c1.O=C(O)C(F)(F)F,7.625
11,N#CC1(C(=O)N2Cc3cc(-c4cc[nH]n4)ccc3C2c2cnco2)CC1 (stereo not given),-31.27
12,N#Cc1cccnc1OC1CCN(C(=O)c2cc(C3CC3)on2)CC1,-1.829
13,COc1ccc(SC(C)C(=O)N2CCC(C(N)=O)CC2)cc1 (stereo not given),-1.042
14,COCCN1CCCc2sc(C(=O)Nc3ccc(C)nc3)nc21.O=C(O)C(F)(F)F,8.218
15,O=C(CCCc1ccccn1)N1CCCC1c1noc(C2CC2)n1 (stereo not given),105.7
16,N#CCCN(CC(=O)Nc1ccc(Br)cc1Cl)Cc1cccnc1,-15.5
17,COc1ccc(CNC[C@H]2COCc3nc4cc(F)ccc4n32)cn1,2.56
18,CC(=O)NCCCOc1c(C)cccc1Cl,-7.084
19,CC(C)c1nnc(CN2CCC3(CC2)Nc2ccccc2NC3=O)o1,8.635
20,O=C(CN1CC(n2cccn2)C1)NCC1(c2ccccc2)CCC1,14.59
21,CN(CCSc1ccccc1)C(=O)C(c1cccnc1)N1CCOCC1 (stereo not given),0.338
22,O=C1N(c2ccc(Cl)cc2)Cc2n[nH]c(=O)n21,3.53
23,O=C(C1CCOc2ccccc2C1)N1Cc2cnn(CCO)c2C1 (stereo not given),-2.46
24,CCCn1nc(C)c2c1NC(=O)CC2c1ccc(CN2CCCC2)s1 (stereo not given),1.67
25,COc1ccc(-c2n[nH]cc2CN(C)Cc2nccn2C)c(F)c1,-1.077

row,SMILES,Percent Effect [%]
1,Cc1cnn(CCNCC(O)COc2cccc(C(F)(F)F)c2)c1 (stereo not given),-5.996
2,CN1C(=O)[C@H]2CC[C@@H]1CN(Cc1cccc(OCc3ccccn3)c1)C2,-0.7428
3,CN(C)CC(C)(O)CNC(=O)Nc1sc2ccccc2c1Cl (stereo not given),1.378
4,O=C(CCc1ccccc1)N1CCn2cc(Cn3cncn3)nc2C1,-11.69
5,COc1cccc(SCC(=O)N2CCC(N3CCCC3=O)CC2)c1,-9.437
6,Cc1cc(NC(=O)N2CCCC(CO)C2)nn1-c1ccccc1Cl (stereo not given),6.236
7,CCc1cnc(NCC(c2ccncc2)N2CCOCC2)nc1 (stereo not given),-11.49
8,O=C1N(Cc2ccc(F)c(F)c2)CCCC12CCN(C1CCCCC1)C2 (stereo not given),-2.682
9,Cc1cc(CNC(=O)NCC(O)c2cccc(C(F)(F)F)c2)no1 (stereo not given),-1.276
10,CNCC(=O)Nc1cccc(-c2cnc(NCCS(C)(=O)=O)nc2)c1,116.8
11,Cc1nn(C)cc1C(=O)N1C[C@H]2CC[C@@H]1CN(S(=O)(=O)N(C)C)C2,7.621
12,NC(=O)c1ccc(C(=O)N2CCCCC2C2OCCO2)cc1 (stereo not given),-10.24
13,NC(=O)CN1CCCC(c2ccnc(Nc3ncccn3)c2)C1 (stereo not given),104.7
14,COCC(=O)N1CCC2(CCCN(Cc3ccc(Cl)cc3)CC2)CC1,-3.814
15,Cc1nc(-c2ccc(NCCc3ccc(O)cc3)nc2)[nH]c(=O)c1C,-6.931
16,O=C(Cc1csc(N2CCNC2=O)n1)NC(c1ccccc1)C1CC1 (stereo not given),-8.956
17,COc1ccc(CNCC2CNc3ccnn3C2)cn1 (stereo not given),96.76
18,Cc1nc(C)c(CNCC2CCCn3ccnc32)s1 (stereo not given),-11.09
19,c1cnc(Nc2cc(CCC3CCNCC3)ccn2)cn1,61.48
20,c1cc(CN2C[C@@H]3OCCN(CC4CCCO4)[C@@H]3C2)co1 (stereo not given in full),-2.91
21,c1cnnc(N[C@@H]2CC[C@@H]3CN(Cc4c[nH]c5ccccc45)C[C@@H]32)c1,81.26
22,CCCN1CCN(C(=O)c2cccnc2-n2cncn2)CC1,5.341
23,O=C(CCc1nnc2ccccn2c1=O)NCc1ccc2c(c1)OCO2,110.3
24,CN1CCC(NC(=O)Nc2ccc(Br)c(F)c2)C1=O (stereo not given),3.385
25,Cc1[nH]c2ccc(CNC(=O)c3ccc(CN4CCCC4)o3)cc2c1C,16.58

row,SMILES,Percent Effect [%]
1,CN(C)S(=O)(=O)N1CC[C@]2(O)CCN(c3nccs3)C[C@@H]2C1,-7.348
2,Cc1cccc(C(=O)N2CC[C@@H]3[C@H]2CCC(=O)N3c2ccccc2)n1.O=C(O)C(F)(F)F,-24.35
3,Cc1nn(C)c(C)c1CN(C(=O)c1cnc(O)cn1)C(C)C,-5.966
4,Cn1ccc(CN2CCC3(CC2)CC(Nc2ccccn2)CO3)n1.O=C(O)C(F)(F)F (stereo not given),-6.155
5,CN1CCCC(NC(=O)c2ccc(C(=O)c3cc[nH]c3)cc2)C1 (stereo not given),107.5
6,Cn1cc(C2CCCN2C(=O)c2cnc(-c3cccs3)s2)cn1 (stereo not given),79.27
7,CCC(=O)N1CCC2(CC1)CN(CCO)Cc1ccccc12.O=C(O)C(F)(F)F,102.3
8,Cc1cccc2cc(C(=O)N3CCSCC3)n(C)c12,-17.56
9,CC(NCCCn1cccn1)c1ccc(N2CCCS2(=O)=O)cc1 (stereo not given),-2.983
10,Cn1ccnc1CN1CCCC1Cn1cccn1 (stereo not given),107.8
11,COc1cccc(N2CCN(CCC(=O)NC3CCCCC3)CC2)c1,105.3
12,O=C(O)C(F)(F)F.O=C(c1ccco1)N1CCOCC2(C1)CN(c1cccnc1)C(=O)CO2 (stereo not given),102.4
13,CC(C)(O)CN1CCN(C(=O)COCC(F)(F)F)CC1,2.26
14,Cc1ncc(-c2ccnc(N[C@@H](C)CO)n2)c(C2CCCCC2)n1,99.14
15,COc1ccc(C2(CNC(C)c3nnc(C)o3)CCCCC2)cc1 (stereo not given),-5.469
16,CC(C)CC(NC(=O)c1ccco1)c1nnc2ccccn12 (stereo not given),109.4
17,CCn1cnnc1CNC(=O)NCC(C)(CC)N1CCOCC1 (stereo not given),-7.317
18,Cn1cc(C(=O)NC[C@@H]2OC[C@H]3CN(Cc4ccco4)CC[C@H]32)cn1.O=C(O)C(F)(F)F,1.243
19,CCOCC1CN(S(C)(=O)=O)Cc2cnn(C)c21 (stereo not given),-13.89
20,CC(C)N(C)Cc1cc(=O)n2c(n1)CN(C(=O)c1ccnnc1)CCC2,96.43
21,CC(C)(C)OC(=O)N1CCN(C(=O)c2sccc2C2CC2)CC1,-2.417
22,CCCN(C(=O)COCC)c1cccc(C)c1,-29.78
23,COc1cccc(SCC(=O)N2CCCC(N3CCCC3=O)C2)c1 (stereo not given),3.036
24,Cc1nsc(N2CCCN(C(=O)NCc3cccnc3)CC2)n1,-3.745
25,CC(C)(C)n1ncc(NCC(O)c2ccccc2)c(Cl)c1=O (stereo not given),108.9

row,SMILES,Percent Effect [%]
1,Cc1cn2c(n1)CCC(NS(=O)(=O)c1ccc(C)s1)C2 (stereo not given),-1.096
2,O=C(O)C1(Cc2ccccc2Cl)CCN(c2ncccn2)CC1,4.771
3,CCCNC(=O)c1nc2c(o1)CN(C(=O)CN(C)C)C2,2.652
4,Cc1nc(C(C)NC(=O)NCc2nccn2CC(C)C)cs1 (stereo not given),-2.713
5,COc1ccccc1C1(CNc2nnc(C)c(C)c2C#N)CCOCC1,0.2404
6,Cc1cc(NCCc2nc(C)cs2)nc(-c2cccnc2)n1,101.8
7,COCCN1CCC(NCc2cccc(F)c2)C1 (stereo not given),4.631
8,N#Cc1cnn(CCN2CCOC(CNc3cccnn3)C2)c1 (stereo not given),-39.45
9,COCCNS(=O)(=O)c1cccc2c1CN(C(=O)c1ccoc1)CC2,-4.296
10,CCSc1ncc(CN2CCN(c3nc(C)ncc3C)CC2)cn1,0.05242
11,CS(=O)(=O)CCN1CCSCC1c1ccc(Cl)cc1 (stereo not given),-3.973
12,CC(Cn1cccn1)NCc1csc(-c2ccc(F)cc2)n1 (stereo not given),3.098
13,CC(NC(=O)c1ccc2c(c1)COC2)c1cccc(N2CCOC2=O)c1 (stereo not given),-4.788
14,COc1ccc(-c2nc(CN3CCN(CCO)CC3)co2)cc1,6.071
15,CC(C)CC(CCO)CNC(=O)N1CCC1(C)C (stereo not given),-13.05
16,N#CCSCCCN1CCC(C(=O)N2CCCCCC2)CC1,2.389
17,Cc1nnc(CN2CCN(CC(O)c3cccc(F)c3)CC2)n1C (stereo not given),8.346
18,CCn1ccc2ccnc(CC3CN(C(=O)c4ccc(F)cc4)C3)c21,128.6
19,CC(C)c1nc(C2CCCN(C(=O)c3ccnc(N(C)C)c3)C2)no1 (stereo not given),-3.864
20,CC(C)c1nnc(NC(=O)N2CCCC2c2ccncc2)s1 (stereo not given),0.4499
21,Cc1ccccc1C1(CNC(=O)c2ccc(S(C)(=O)=O)cc2)CC1,72.54
22,COc1ccc(Cl)cc1C(=O)N(C)Cc1cc(C)on1,-1.731
23,Cl.c1cnc2c(c1)cc([C@@H]1CCCO1)n2CCN1CCCCC1,85.05
24,O=C(NCc1ccccn1)c1nnn(-c2ccc(Br)cc2)n1,7.96
25,COc1cccc(CC2CCCN2CC(N)=O)c1 (stereo not given),14.09
